The text below walks through data of publication PMC8338941.

In this assay the target is Large ribosomal subunit protein eL13A (UniProt Q12690). Briefly: cross-link between two proteins; cross-linking mass spectrometry.
Large ribosomal subunit protein eL13A, sequence (Q12690 whole entry): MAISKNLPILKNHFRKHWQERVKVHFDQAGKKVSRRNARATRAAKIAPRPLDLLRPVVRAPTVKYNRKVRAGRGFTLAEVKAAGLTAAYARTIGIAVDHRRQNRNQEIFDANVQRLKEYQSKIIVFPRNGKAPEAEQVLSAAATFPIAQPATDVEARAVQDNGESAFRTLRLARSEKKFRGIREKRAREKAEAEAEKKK

For “Large ribosomal subunit protein uL29A, P0CX84”, the “listed as a hit” value is reported as “yes”.
Regarding “Large ribosomal subunit protein eL36B, O14455”, the “listed as a hit” value was “yes”.
